# Laboratory results as given in PubChem BioAssay.
# “And” between values parts separate entries of the source, which are not always exact repeats. Equal values may be shown once. Inconclusive results are not listed. The source made the active and inactive calls. Unless noted, no rule for the calls is given here.
# What was measured:
# [1] = rapamycin-like changes in RPL19A-GFP expression – cell-based, S. cerevisiae, multiplex flow cytometry, primary screen (AID 1862; in the data active = percent of DMSO control GFP below about 86%;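 also: lower values mimic rapamycin by blocking the RPL19A rise seen in DMSO cells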); conditions: S. cerevisiae RPL19A-GFP strain, flow cytometry fluorescence, 3 h; at 10 µM; stronger effect = lower value
# [2] = TOR pathway GLN3 branch reporter MEP2-GFP changes – S. cerevisiae, multiplex flow cytometry, primary screen (AID 1867;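 active = GFP response, as percent of the DMSO control, above the screen-wide mean plus 3 SD, about 139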;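 also: median GFP channel fluorescence of barcode-gated MEP2-GFP cells measured by flow cytometry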); conditions: S. cerevisiae MEP2-GFP strain, 3 h, at 10 µM, stronger effect = higher value
# [3] = TOR pathway RTG branch CIT2 reporter changes – S. cerevisiae, GFP fusion, multiplex flow cytometry, primary screen (AID 1870;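 active = percent response above a set limit, the screen-wide mean plus 3 SD, cut at about 130% in these data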;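 also: barcoded CIT2-GFP strain pooled with four other GFP strains with rapamycin as positive control; median GFP fluorescence per well over plate mean of DMSO wells so 100% = DMSO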); conditions: S. cerevisiae CIT2-GFP expression, 3 h, at 10 µM, stronger effect = higher value
# [4] = TOR pathway LAP4-GFP level changes – S. cerevisiae, multiplex flow cytometry, primary screen (AID 1873;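 active = GFP signal, as percent of the solvent control, above the screen mean plus 3 SD, about 149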); conditions: S. cerevisiae LAP4-GFP expression, 3 h, at 10 µM, stronger effect = higher value
# [5] = reduced mouse 2C T cell binding to pMHC/ICAM-1 vesicles – MLPCN validation set, flow cytometry, LFA-1/ICAM-1 modulator project, pilot screen (AID 2523;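 active = response below a set limit, under 55% cells CD8-positive and vesicle-bound, and CD8 cells' 90th-percentile brightness under 279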;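 as to vesicle binding response: mean PE anti-B7-1 fluorescence of CD8+ cells relative to row control; 100% = QL9-loaded vesicles with DMSO vehicle in the same plate row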); conditions: 2C mouse CD8+ T cells, at 7 µM, stronger effect = lower value; double positive events: measured here: CD8+/vesicle+ event percentage
# [6] = target: Integrin beta-1 (Homo sapiens) + Integrin alpha-4 (Homo sapiens) (UniProt P13612+P05556); test: alpha4beta1 integrin LIBS antibody binding reduction – U937 cells, HUTS-21 mAb, flow cytometry, validation set, VLA-4 allosteric modulator project, pilot screen (AID 2674;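 active = inhibition above 50%, about 3 SD of the validation set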;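 also: antibody binding induced by the VLA-4 ligand LDV present at three times its Kd; 0% = LDV ligand with antibody and no compound and 100% = antibody without LDV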); conditions: HUTS-21 LIBS mAb binding, at 6.7 µM, stronger effect = higher value
# [7] = calorie-restriction mimetic ROS inhibitors, yeast – validation compound set, pilot screen (AID 2706;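 active = superoxide response below 65% of plate, a cut near 3 SD across the whole screen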;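 also: yeast exposed to compound for one week at 30 degrees C before staining; 100% = mean of all compound wells on the same plate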); conditions: S. cerevisiae aging, superoxide DHE fluorescence; at 10 µM; stronger effect = lower value
# [8] = target: Beta-adrenergic receptor kinase 1 (Homo sapiens) (UniProt P25098); test: GRK2 binders displacing RNA aptamer, biochemical, validation, human GRK2, bead flow cytometry (AID 488806;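 active = aptamer binding inhibition above 30%, about 3 SD of noise from non-fluorescent compounds; inactive = inhibition at or below 30%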); conditions: bead-bound GRK2, FAM-aptamer displacement, at 10 µM, stronger effect = higher value
# [9] = target: AP-2 complex subunit beta (Homo sapiens) (UniProt P63010); test: beta-arrestin/AP2 interaction blockers – biochemical, validation set, GST-AP2 beads, flow cytometry, pilot screen (AID 504541;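 active = inhibition above 54%, about 3 SD of non-fluorescent compounds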;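 also: AP2 carries R879A mutation and is captured from E. coli lysate; bead-bound FITC arrestin peptide fluorescence measuring arrestin peptide binding to AP2; 0% = DMSO wells and 100% = excess unlabeled arrestin peptide control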); conditions: FITC arrestin peptide, at 10 µM, stronger effect = higher value
# [10] = cytosolic pH regulators acting via V-ATPase – S. cerevisiae, pHLuorin, HTS validation (AID 504600; in the data active = response above about 15%;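 also: plate controls were DMSO for no effect and reference compound for full effect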); conditions: V-ATPase proton transport, at 10 µM, stronger effect = higher value
# [11] = test system: anti-desmoglein-3 scFv antibody binding to human DSG3; test: blockers of pathogenic pemphigus antibody–desmoglein-3 binding – biochemical, validation compound set, bead-based, flow cytometry, pilot screen (AID 588368;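 active = binding below the plate cutoff, the plate median minus 3 SD, with a reading above zero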;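 also: signal is the median channel fluorescence of bead-bound GFP antibody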); conditions: Protein G beads, DSG3-Fc, scFv-GFP binding, at 10 µM, stronger effect = lower value
# [12] = test system: Botulinum neurotoxin type F light chain protease (Clostridium botulinum); test: Clostridium botulinum type F light chain protease inhibitors, microsphere substrate cleavage, validation (AID 588459); conditions: multiplex microsphere protease substrate cleavage assay, flow cytometry; at 10 µM; stronger effect = higher value
# [13] = target: Botulinum neurotoxin type A (Clostridium botulinum) (UniProt P0DPI0); test: BoNT/A light chain protease inhibitors, biochemical, multiplex microsphere flow cytometry, validation set (AID 588460); conditions: at 10 µM, stronger effect = higher value
# [14] = target: Lethal factor (Bacillus anthracis) (UniProt P15917); test: Bacillus anthracis lethal factor inhibition, microsphere flow cytometry protease assay, validation at 10 µM (AID 588461); conditions: multiplex microsphere protease cleavage assay, stronger effect = higher value
# [15] = Nile Red efflux blockade in pump-expressing yeast – validation compound set, multiplex, phenotypic, pilot screen (AID 588506;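 active = efflux inhibition above 0.42, the validation set average plus 4 SD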;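 also: Nile Red retained in cells so higher fluorescence means more efflux inhibition; 0 = negative control wells and 1 = enniatin B 25 µM full block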); conditions: S. cerevisiae pump-expressing triplex, Nile Red efflux flow cytometry; at 10 µM; stronger effect = higher value
# [16] = target: ATP-binding cassette sub-family B member 6 (Homo sapiens) (UniProt Q9NP58); test: blockers of ABCB6-driven porphyrin uptake – K562-ABCB6 cells, flow cytometry, validation set, pilot screen (AID 588550;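 active = inhibition above the screen-wide mean plus 3 SD, about 51%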;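 also: 0% = DMSO wells and 100% = benzethonium chloride 70 µM positive control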); conditions: K562-ABCB6 porphyrin accumulation, 1 h, at 10 µM, stronger effect = higher value
# [17] = AML differentiation inducers, ER-HoxA9 marrow cells – cell-based, GFP/MAC1 double positive, flow cytometry, validation set, primary screen (AID 588685;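 active = differentiation response of at least 50%, scaled between solvent and reference control, from cells with both markers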;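 also: compound exposure lasts four days before antibody staining and flow analysis; 0% = DMSO wells and 100% = 5 µM fulvestrant positive control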); conditions: stronger effect = higher value
# Sequence of Beta-adrenergic receptor kinase 1 (Homo sapiens) (P25098 whole entry, looked up): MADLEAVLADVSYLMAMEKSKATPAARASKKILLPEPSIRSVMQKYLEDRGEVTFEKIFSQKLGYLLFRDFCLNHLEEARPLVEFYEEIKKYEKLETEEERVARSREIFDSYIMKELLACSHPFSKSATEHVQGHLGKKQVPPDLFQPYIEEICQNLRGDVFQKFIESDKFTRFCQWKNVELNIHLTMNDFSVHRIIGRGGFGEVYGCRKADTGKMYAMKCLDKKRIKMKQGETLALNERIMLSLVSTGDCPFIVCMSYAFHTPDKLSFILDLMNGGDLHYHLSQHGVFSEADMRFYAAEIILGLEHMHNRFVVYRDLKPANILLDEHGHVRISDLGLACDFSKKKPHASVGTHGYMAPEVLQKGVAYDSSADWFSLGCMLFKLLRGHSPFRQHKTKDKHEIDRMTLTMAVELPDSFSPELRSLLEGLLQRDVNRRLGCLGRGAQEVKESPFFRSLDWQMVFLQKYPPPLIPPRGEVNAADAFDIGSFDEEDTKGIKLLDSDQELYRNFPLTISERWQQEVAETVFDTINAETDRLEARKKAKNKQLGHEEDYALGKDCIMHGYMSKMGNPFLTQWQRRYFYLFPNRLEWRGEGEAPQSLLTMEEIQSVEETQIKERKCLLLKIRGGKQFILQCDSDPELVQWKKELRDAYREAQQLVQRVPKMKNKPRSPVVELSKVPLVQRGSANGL
# Sequence of Lethal factor (Bacillus anthracis) (P15917 whole entry, looked up): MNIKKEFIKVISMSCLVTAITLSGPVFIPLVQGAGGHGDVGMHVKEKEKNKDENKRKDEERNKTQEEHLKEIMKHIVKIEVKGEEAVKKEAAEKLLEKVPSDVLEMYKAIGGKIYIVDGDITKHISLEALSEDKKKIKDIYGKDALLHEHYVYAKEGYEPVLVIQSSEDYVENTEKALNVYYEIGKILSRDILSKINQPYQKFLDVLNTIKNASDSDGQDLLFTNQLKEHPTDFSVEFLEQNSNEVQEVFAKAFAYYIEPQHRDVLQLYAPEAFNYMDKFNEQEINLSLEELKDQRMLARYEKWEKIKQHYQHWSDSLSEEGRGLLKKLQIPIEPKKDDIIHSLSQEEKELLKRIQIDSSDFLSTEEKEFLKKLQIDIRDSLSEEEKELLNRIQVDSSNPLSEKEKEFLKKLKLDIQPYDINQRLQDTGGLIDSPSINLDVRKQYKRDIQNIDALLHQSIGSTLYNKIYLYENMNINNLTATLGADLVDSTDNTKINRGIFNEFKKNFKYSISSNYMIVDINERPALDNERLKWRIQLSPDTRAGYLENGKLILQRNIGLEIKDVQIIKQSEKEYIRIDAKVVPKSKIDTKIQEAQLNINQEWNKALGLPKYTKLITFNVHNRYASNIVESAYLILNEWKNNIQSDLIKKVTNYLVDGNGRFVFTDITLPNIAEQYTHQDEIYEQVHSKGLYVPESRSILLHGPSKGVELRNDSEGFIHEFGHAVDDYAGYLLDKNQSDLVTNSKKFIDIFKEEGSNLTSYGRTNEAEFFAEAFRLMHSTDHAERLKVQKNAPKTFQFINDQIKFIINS
# Sequence of Botulinum neurotoxin type A (Clostridium botulinum) (P0DPI0 whole entry, looked up): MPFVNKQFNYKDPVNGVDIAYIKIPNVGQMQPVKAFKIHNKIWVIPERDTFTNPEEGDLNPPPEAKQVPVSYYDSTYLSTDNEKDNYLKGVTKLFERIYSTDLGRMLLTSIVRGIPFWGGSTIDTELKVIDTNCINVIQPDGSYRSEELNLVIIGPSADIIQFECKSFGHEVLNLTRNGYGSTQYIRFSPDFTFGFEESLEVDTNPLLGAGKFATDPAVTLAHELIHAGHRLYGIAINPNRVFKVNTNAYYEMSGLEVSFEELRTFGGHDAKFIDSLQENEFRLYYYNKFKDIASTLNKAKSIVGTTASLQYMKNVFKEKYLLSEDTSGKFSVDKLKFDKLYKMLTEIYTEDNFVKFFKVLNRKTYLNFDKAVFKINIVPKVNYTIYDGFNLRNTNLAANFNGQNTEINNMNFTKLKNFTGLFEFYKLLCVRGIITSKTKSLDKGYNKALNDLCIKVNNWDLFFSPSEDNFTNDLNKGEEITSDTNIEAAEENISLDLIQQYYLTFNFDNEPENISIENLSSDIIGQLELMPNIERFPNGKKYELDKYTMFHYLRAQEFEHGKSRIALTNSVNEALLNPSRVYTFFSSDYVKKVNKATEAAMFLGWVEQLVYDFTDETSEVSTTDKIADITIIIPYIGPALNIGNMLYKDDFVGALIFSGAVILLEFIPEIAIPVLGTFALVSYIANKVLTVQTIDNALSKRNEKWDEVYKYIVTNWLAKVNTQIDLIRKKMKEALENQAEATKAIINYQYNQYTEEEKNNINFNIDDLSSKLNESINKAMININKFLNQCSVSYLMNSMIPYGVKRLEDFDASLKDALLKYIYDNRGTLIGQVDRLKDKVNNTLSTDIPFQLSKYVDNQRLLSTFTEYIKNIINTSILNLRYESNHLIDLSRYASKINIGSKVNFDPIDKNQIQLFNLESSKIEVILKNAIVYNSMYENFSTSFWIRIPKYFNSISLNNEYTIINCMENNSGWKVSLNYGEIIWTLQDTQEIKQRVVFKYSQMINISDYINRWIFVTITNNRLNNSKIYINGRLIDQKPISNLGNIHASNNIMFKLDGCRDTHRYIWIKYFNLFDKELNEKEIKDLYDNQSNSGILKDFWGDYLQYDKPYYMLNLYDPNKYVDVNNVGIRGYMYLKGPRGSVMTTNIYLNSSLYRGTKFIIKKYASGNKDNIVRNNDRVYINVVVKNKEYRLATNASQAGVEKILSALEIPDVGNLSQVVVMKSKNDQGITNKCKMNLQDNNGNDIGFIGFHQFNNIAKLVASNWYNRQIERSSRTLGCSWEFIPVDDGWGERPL
# Sequence of AP-2 complex subunit beta (Homo sapiens) (P63010 whole entry, looked up, one chain of several): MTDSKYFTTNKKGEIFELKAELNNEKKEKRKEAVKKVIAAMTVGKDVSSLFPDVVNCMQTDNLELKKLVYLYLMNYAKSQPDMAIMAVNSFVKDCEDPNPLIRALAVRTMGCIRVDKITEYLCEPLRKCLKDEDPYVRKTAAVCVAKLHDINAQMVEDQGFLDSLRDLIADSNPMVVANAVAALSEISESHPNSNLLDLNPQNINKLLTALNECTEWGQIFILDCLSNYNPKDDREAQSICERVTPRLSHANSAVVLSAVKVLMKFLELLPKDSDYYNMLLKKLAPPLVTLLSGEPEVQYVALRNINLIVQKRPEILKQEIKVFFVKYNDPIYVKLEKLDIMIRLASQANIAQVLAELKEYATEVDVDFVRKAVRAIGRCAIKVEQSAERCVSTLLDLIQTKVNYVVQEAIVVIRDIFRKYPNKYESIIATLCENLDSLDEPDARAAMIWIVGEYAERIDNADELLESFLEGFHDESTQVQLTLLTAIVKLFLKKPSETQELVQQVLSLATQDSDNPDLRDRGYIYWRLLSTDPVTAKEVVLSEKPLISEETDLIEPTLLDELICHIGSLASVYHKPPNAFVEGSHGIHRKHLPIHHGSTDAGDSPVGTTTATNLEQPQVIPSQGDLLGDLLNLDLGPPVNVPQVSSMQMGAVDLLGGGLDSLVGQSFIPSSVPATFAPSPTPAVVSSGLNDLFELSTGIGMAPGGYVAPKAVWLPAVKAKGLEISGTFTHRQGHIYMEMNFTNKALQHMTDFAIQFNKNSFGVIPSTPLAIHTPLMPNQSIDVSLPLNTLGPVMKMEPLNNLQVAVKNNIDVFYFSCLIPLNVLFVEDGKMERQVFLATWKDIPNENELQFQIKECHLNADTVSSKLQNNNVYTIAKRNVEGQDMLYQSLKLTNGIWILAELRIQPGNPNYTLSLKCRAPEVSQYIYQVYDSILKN
# Sequence of ATP-binding cassette sub-family B member 6 (Homo sapiens) (Q9NP58 whole entry, looked up): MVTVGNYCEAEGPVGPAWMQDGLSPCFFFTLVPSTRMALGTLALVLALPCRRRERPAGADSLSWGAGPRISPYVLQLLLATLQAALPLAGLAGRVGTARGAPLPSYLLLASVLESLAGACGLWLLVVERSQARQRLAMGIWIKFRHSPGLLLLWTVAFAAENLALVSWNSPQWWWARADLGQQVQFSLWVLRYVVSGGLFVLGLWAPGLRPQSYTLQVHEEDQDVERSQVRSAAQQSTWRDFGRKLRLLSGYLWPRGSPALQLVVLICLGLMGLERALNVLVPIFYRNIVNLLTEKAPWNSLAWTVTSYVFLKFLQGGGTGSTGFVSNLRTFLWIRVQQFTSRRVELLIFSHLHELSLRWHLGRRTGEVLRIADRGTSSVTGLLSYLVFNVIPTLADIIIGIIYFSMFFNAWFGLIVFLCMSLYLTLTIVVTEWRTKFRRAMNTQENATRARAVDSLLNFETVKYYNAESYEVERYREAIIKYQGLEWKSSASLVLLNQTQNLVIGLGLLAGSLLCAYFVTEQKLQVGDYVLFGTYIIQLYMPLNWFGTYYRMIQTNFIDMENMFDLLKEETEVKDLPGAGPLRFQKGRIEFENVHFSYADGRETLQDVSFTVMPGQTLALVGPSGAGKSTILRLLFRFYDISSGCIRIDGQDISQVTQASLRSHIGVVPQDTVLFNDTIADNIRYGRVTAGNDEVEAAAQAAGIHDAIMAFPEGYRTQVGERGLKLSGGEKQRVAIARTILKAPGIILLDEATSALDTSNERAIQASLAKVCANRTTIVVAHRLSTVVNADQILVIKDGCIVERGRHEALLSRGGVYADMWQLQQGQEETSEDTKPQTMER
SMILES,percent of DMSO control GFP [1],GFP response vs DMSO [2],percent response of DMSO control [3],GFP response vs DMSO [4],double positive events [5],vesicle binding response [5],inhibition [6],superoxide response (% of plate) [7],aptamer binding inhibition [8],inhibition [9],response [10],binding (% of control) [11],inhibition [12],inhibition [13],inhibition [14],efflux inhibition (fraction of control) [15],inhibition [16],differentiation response [17]
NCC1(c2ccc3c(c2)OCCO3)CCCC1,98.3% (inactive),101% (inactive),97.9% (inactive),89.3% (inactive),60.7%,107% (inactive),-51.5% (inactive),101% (inactive),1% (inactive),6.32% (inactive),-0.06% (inactive),98.8% (inactive),0.5% (inactive),-0.6% (inactive),0.5% (inactive),0.06 (inactive),6% (inactive),1.41% (inactive)
C[N+]1(C)[C@@H]2CC(OC(=O)[C@H](CO)c3ccccc3)C[C@H]1[C@@H]1O[C@@H]12 (stereo partly specified),97.8% (inactive) and 102% (inactive),104% (inactive) and 114% (inactive),99.7% (inactive) and 92% (inactive),94.8% (inactive) and 112% (inactive),62.3% and 61.3%,109% (inactive) and 5740% (inactive),12.3% (inactive) and -9.98% (inactive),103% (inactive) and 114% (inactive),-1% (inactive) and 1% (inactive),5.6% (inactive) and -2.35% (inactive),3.4% (inactive) and -1.88% (inactive),99.6% (inactive) and 101% (inactive),-3.5% (inactive) and 1.5% (inactive),-1.8% (inactive) and 0.7% (inactive),-5.6% (inactive) and 13.1% (inactive),–,-8% (inactive) and 5% (inactive),-6.03% (inactive) and -15.2% (inactive)
O=C1CC[C@@]2(O)[C@H]3Cc4ccc(O)c5c4[C@@]2(CCN3CC2CC2)[C@H]1O5,98.3% (inactive),126% (inactive),96.6% (inactive),84.7% (inactive),63.4%,207% (inactive),1.61% (inactive),95.9% (inactive),2% (inactive),-0.81% (inactive),1.19% (inactive),107% (inactive),–,–,–,-0.02 (inactive),14% (inactive),-3.28% (inactive)
O=C1NC(=O)C2(Cc3ccccc3N3CCCC32)C(=O)N1c1ccc(Cl)cc1 (stereo unspecified),106% (inactive),88.8% (inactive),101% (inactive),93.3% (inactive),64.8%,186% (inactive),14.1% (inactive),104% (inactive),6% (inactive),-2.86% (inactive),0.31% (inactive),100% (inactive),-0.7% (inactive),0.8% (inactive),0.9% (inactive),0.24 (inactive),12% (inactive),1.22% (inactive)
CC(=O)[C@H]1CC[C@H]2[C@@H]3CC[C@H]4C[C@H](O)CC[C@]4(C)[C@H]3C(=O)C[C@]12C,100% (inactive),97.9% (inactive),92% (inactive),106% (inactive),60.9%,146% (inactive),6.29% (inactive),110% (inactive),3% (inactive),42.5% (inactive),-11.1% (inactive),99.5% (inactive),0.8% (inactive),2.5% (inactive),-1.9% (inactive),0.14 (inactive),5% (inactive),46.6% (inactive)
COC1=CC(=O)OC(/C=C/c2ccccc2)C1 (stereo unspecified),102% (inactive),105% (inactive),105% (inactive),104% (inactive),56.3%,194% (inactive),13.8% (inactive),101% (inactive),-1% (inactive),47% (inactive),-10.4% (inactive),106% (inactive),3.9% (inactive),1.1% (inactive),5.6% (inactive),0.06 (inactive),4% (inactive),22.4% (inactive)
O=c1[nH]c2ccccc2n1CCCN1CCC(n2c(=O)[nH]c3cc(Cl)ccc32)CC1,99.1% (inactive),109% (inactive),91% (inactive),112% (inactive),55.1%,240% (inactive),-4.52% (inactive),114% (inactive),1% (inactive),-6.83% (inactive),-0.17% (inactive),101% (inactive),–,1.3% (inactive),-2.2% (inactive),-0.1 (inactive),2% (inactive),-34.4% (inactive)
S=C1NCCN1,99.1% (inactive),109% (inactive),97.9% (inactive),102% (inactive),65.7%,186% (inactive),6.29% (inactive),98.2% (inactive),3% (inactive),24.8% (inactive),-0.28% (inactive),98% (inactive),–,–,–,0.63 (active),14% (inactive),-0.2% (inactive)
